The results in this text go back to PubChem BioAssay AID689 (Sanford-Burnham Center for Chemical Genomics, 2007).

One may read the inhibition as the drop in the measured response relative to a control, in per cent.

Structures are written as SMILES. The whole screen tested about 62,000 compounds, of which about 80 (0.1%) were called active. These entries were drawn from the full list. Entries with a potency or affinity are not part of this list. A number with no mark means an inactive call. No rule for the calls is given here.

Ephrin type-A receptor 4 (Mus musculus), sequence (Q03137 whole entry, looked up): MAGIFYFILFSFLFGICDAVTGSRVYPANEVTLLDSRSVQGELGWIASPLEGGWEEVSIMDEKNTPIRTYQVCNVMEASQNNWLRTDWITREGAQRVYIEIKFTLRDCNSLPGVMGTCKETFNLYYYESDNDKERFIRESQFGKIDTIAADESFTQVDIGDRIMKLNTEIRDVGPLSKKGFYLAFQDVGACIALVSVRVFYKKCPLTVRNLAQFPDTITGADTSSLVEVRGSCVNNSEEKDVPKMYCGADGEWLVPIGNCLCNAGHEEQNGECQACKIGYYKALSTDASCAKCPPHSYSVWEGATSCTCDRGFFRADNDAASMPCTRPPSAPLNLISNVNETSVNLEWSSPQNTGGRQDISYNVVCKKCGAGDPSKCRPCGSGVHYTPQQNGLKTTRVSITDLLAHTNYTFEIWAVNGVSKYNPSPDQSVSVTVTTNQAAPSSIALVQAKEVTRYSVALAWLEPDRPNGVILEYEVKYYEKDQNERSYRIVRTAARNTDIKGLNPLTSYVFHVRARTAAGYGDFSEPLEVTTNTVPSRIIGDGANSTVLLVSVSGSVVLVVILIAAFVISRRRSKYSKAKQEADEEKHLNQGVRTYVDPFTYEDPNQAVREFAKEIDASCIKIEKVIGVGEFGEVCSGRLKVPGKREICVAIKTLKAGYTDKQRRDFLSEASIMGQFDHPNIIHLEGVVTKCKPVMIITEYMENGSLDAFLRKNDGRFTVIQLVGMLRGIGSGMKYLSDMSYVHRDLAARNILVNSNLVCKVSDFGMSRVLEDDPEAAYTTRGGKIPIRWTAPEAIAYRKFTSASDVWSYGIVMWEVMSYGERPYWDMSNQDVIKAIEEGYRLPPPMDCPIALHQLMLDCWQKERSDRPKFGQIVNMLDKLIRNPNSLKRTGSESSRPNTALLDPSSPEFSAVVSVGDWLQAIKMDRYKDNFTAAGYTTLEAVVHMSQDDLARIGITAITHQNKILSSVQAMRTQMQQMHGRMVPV

This test addresses Ephrin type-A receptor 4 (Mus musculus) (UniProt Q03137). The test is described as follows: inhibitors of EphA4 binding to KYL peptide, primary screen, biochemical, colorimetric, mouse EphA4 (AID 689). The following applies: EphA4-AP binding to KYL peptide, pNPP A405, at 10 µM, hits give high values.
For `CCCOc1nc2c(c(=O)n(C)c(=O)n2C)n1CCC`, the inhibition was -3.5%.

For the molecule `CC(=O)c1c(C)n(-c2ccccc2)c2ccc(OCC(O)CN3CCOCC3)cc12` (stereo unspecified), the inhibition was -25.3%.

`Cn1c(=O)n(C)c2cc(S(=O)(=O)NCc3ccco3)ccc21`: the inhibition is -8%. With `N#CC(c1ccc(O)cc1)N1CCCCC1` (stereo unspecified) the figure was 0.9%; with `Cc1ccc(NC(=O)N2CCC(C(=O)NCC(C)C)CC2)cc1`, -0.8%. To `CC(C)OCCCNC(=O)C1CCC(=O)N1C(C)C` (stereo unspecified) belongs -3.7%; to `COc1ccc(S(=O)(=O)Nc2ccc(NS(=O)(=O)c3ccc(OC)cc3)c3ccccc23)cc1`, -1.5% [this sample at 5 µg/mL].

Regarding `CCc1ccc(S(=O)(=O)Nc2cc(Br)c(O)c3ccccc23)cc1`, the inhibition is 2.2% [this sample at 5 µg/mL]. With `Cc1ccc(S(=O)(=O)Oc2cccc(N3C(=O)C4CC=CCC4C3=O)c2)cc1` (stereo unspecified) the figure was -10.4%; with `CCN(CC(=O)Nc1ccc2c(c1)OCCO2)c1ccc(S(=O)(=O)N2CCOCC2)cn1`, -6.5%; with `O=C(Cc1cccs1)N1CCN(c2cccc(Cl)c2)CC1`, 11.4% [this sample at 5 µg/mL].

For the molecule `COc1cccc(C2CC(=O)N3CN(c4ccccc4F)CSC3=C2C#N)c1` (stereo unspecified), the inhibition is 12.3%. With `COc1ccc(C2CC(=O)N3CN(c4ccccc4F)CSC3=C2C#N)cc1OC` (stereo unspecified) the figure was -4.9%; with `CCOC(=O)c1c(NC(=S)Nc2ccccc2)sc2c1CCCCC2`, 1.6%; with `CCOC(=O)c1c(NC(=S)Nc2ccccc2)sc2c1CCN(CC)C2`, 0.4%.

Take `Cc1ccc2[nH]c(=O)c(CN(CCCN3CCOCC3)C(=O)NC3CCCCC3)cc2c1`: the inhibition is -12%. To `COc1ccccc1Cc1noc(C(C)(C)NC(=O)c2ccccc2)n1` belongs 9%.

Take `CN(C)CCCNC(=O)CC(c1ccc(F)cc1)c1ccco1` (stereo unspecified): the inhibition was -15.3%.

As to `CCOC(=O)C1=C(c2ccccc2)N=c2s/c(=C\c3ccc(O)cc3)c(=O)n2C1c1cccs1` (stereo unspecified), the inhibition is 23.9%. To `CCOC(=O)C1=C(c2ccccc2)N=c2s/c(=C\c3ccc(O)c(OC)c3)c(=O)n2C1c1ccc(OC)cc1` (stereo unspecified) belongs 7.7% [this sample at 5 µg/mL]; to `O=C(O)CCC(=O)NCCn1c(-c2ccccc2)csc1=Nc1ccccc1`, -2.4%; to `CCOc1ccc(-c2nn(-c3ccccc3)cc2/C=C2\SC(=S)N(CCOC)C2=O)cc1`, 24.2% [this sample at 5 µg/mL]. For `O=C1/C(=C\c2cccnc2)SC(=S)N1C1CCS(=O)(=O)C1` (stereo unspecified), the inhibition was 1.1%. With `Nc1ccc(N(c2ccccc2)c2ccc(N)cc2)cc1` the figure was 5.1%; with `CCN(Cc1ccccc1)C(=O)c1ccc([N+](=O)[O-])cc1`, 1.5% [this sample at 5 µg/mL]. In the case of `CCOc1ccc(S(=O)(=O)N(CC(=O)Nc2ccccc2C)c2ccc(C)cc2)cc1`, the inhibition was 2% [this sample at 5 µg/mL]. With `Cc1cccc2sc(NC(=O)c3ccc(Cl)s3)nc12` the figure was -3.3%; with `Cc1cccc2sc(NC(=O)c3ccccc3C(=O)O)nc12`, -11.2% [this sample at 5 µg/mL].

Turning to `CCOC(=O)C(O)(CCC(O)(C(=O)OCC)C(=O)OCC)C(=O)OCC`, the inhibition was -4.3%. For `O=C1CCC(C23CC4CC(CC(C4)C2)C3)=NN1`, the inhibition is -8.4% [this sample at 5 µg/mL]. With `Cc1nc(-c2ccc(O)c(O)c2)cs1` the figure was 1.8%. With `Oc1ccc(-c2cn3c(n2)SCC3)cc1` the figure was 4.1%; with `Cc1onc(-c2ccccc2Cl)c1C(=O)Nc1ccc(N2CCOCC2)cc1`, 1.6%.

As for `O=C1c2nc3ccccn3c2C(=O)N1Cc1ccccc1`, the inhibition was 6.8%. To `Cc1ccc(N(CC(=O)N/N=C/c2ccco2)S(=O)(=O)c2ccccc2)cc1` belongs 15.6%; to `CCOc1ccc(S(=O)(=O)N(CC(=O)O)c2ccccc2)cc1`, 0.2%. Take `Cc1ccc(-c2nc3ncccc3o2)cc1NC(=O)COc1ccccc1`: the inhibition was 4.8%. With `CCOC(=O)c1cnc2c(OC)cccc2c1N1CCN(c2ccccc2OC)CC1` the figure was 3.2%. With `O=[N+]([O-])/C=C/c1cn(Cc2ccc(F)cc2)c2ccccc12` the figure was 30.9%. With `Cc1cccc(Cn2cc(/C=C/[N+](=O)[O-])c3ccccc32)c1` the figure was 40.7%; with `Cc1ccc(NC(=O)N2Cc3ccccc3CC2C(=O)NC(C)(C)C)cc1` (stereo unspecified), 1%. Consider `CNc1ccc(Br)cc(C(=O)/C=C/c2ccc3c(c2)OCO3)c1=O`, for which the inhibition was 32.2%. To `O=C(/C=C/c1ccc2c(c1)OCO2)c1ccc(Br)cc1` belongs 3.2% [this sample at 5 µg/mL]; to `CCOC(=O)c1sc(NC(NC(=O)c2ccco2)(C(=O)OC)C(F)(F)F)nc1C` (stereo unspecified), 4.3%. Regarding `CCN1/C(=C/C(C)=O)Sc2ccccc21`, the inhibition is -0.8% [this sample at 5 µg/mL].

`CCN1/C(=C/c2ccc3ccccc3[n+]2CC)C=Cc2ccccc21`: the inhibition is 2%. To `Cn1c(=O)[nH]c(=O)c2c1nc(CN1CCN(c3cccc(Cl)c3)CC1)n2CCN1CCOCC1` belongs 8.6%; to `O=C(c1sc2ccccc2c1Cl)N(Cc1ccco1)C1CCS(=O)(=O)C1` (stereo unspecified), -4.2%; to `COc1ccccc1C1C(C(N)=O)=C(C)Nc2nc(-c3ccccc3Cl)nn21` (stereo unspecified), -24.8%. To `Cc1cc(/C=C2\SC(=S)NC2=O)c(C)n1C1CC1` belongs 9.1%; to `Cc1cc(C=C2C(=O)N(C)C(=O)N(C)C2=O)c(C)n1C`, 3.4% [this sample at 5 µg/mL]; to `O=C(c1ccccc1)N1CCN(C(=O)C23CC4CC(CC(C4)C2)C3)CC1`, -9.8%.

As for `O=C1c2ccccc2NC(c2ccc(Cl)c(Cl)c2)N1Cc1ccccc1` (stereo unspecified), the inhibition is 7.9% [this sample at 5 µg/mL]. To `Cc1ccc(C)c(S(=O)(=O)Nc2ccccc2)c1` belongs 5.9% [this sample at 5 µg/mL]; to `CCOc1cc(C(=S)N2CCOCC2)ccc1OS(=O)(=O)c1ccc(NC(C)=O)cc1`, -6.9%; to `Cc1cccc(C)c1NC(=O)CSc1nnc(-c2ccoc2C)n1C`, -4.3%.

For the molecule `Cc1occc1-c1nnc(SCC(=O)c2c[nH]c3ccccc23)n1C`, the inhibition is 0.9%. With `Cn1c(SCC(=O)NC2CCCC2)nc2cccnc21` the figure was -0.5%. With `Cc1c(C(=O)NCCc2ccccc2)oc2ccc(S(=O)(=O)N3CCC4(CC3)OCCO4)cc12` the figure was -4.2%; with `Cc1cc2cc(CNC(=O)C3CC3)ccc2n1C`, -5.8%. For the molecule `COc1ccc(CNC(=O)c2ccc(S(=O)(=O)N3CCCC3)cc2)cc1OC`, the inhibition was -5.4%. To `COc1ccccc1NC(=O)Cc1csc(N)n1` belongs 3.7%. To `CCCCN(C)C/C(O)=C(\C#N)c1nc(-c2ccccc2)cs1` belongs -4.9%. With `CCCCN(CCCC)c1nc2ccccc2nc1C(C#N)C(=O)NCCCOC` (stereo unspecified) the figure was 13.6%; with `Cc1c(NC(=O)c2ccc(CSc3ccc(Cl)cc3)cc2)c(=O)n(-c2ccccc2)n1C`, -7.2% [this sample at 5 µg/mL]. With `Cc1ccc2c3c1C(=O)C(=O)N3C(C)(C)CC2C` (stereo unspecified), the inhibition is -4.8%.

In the case of `O=C(COc1ccc(Cl)cc1)N(c1ccccc1)c1ccccc1`, the inhibition was 5.1% [this sample at 5 µg/mL]. With `Cc1cccc(OCC(=O)N/N=C/c2cn[nH]c2-c2ccc(Cl)c(Cl)c2)c1` the figure was -6.5%.

Turning to `CCOC(=O)c1ccc(COC(=O)c2ccc3c(c2)-c2ccccc2C3=O)cc1`, the inhibition was -10.7%.

For the molecule `CCOC(=O)c1c(C)nc2c(c1-c1ccccc1)C(=O)c1ccccc1-2`, the inhibition was -4.1%. To `CC(CCc1ccccc1)NC(=O)c1cncc(Br)c1` (stereo unspecified) belongs 1.4%. For `CCOC(=O)c1c(C)oc2c1c1c(c3ccccc32)OCN(Cc2ccccn2)C1`, the inhibition was 4.9%. With `CCOC(=O)c1c(C)oc2c1c(C=NCC1CCCO1)c(O)c1ccccc12` (stereo unspecified) the figure was -5.6%; with `Cn1c(NCc2c[nH]c3ccccc23)nc2ccccc21`, -8.4%. To `CCOC(=O)c1csc(NC(=O)CSc2nnnn2CC)n1` belongs -8.3%.

Turning to `Cc1ccc(S(=O)(=O)N2CCSC2c2ccco2)cc1` (stereo unspecified), the inhibition is -2%. `CCOCCCn1c(SCC(=O)NCc2ccco2)nc2c(sc3ccccc32)c1=O`: the inhibition was 7.8%. With `Cc1ccc2ccc(C(Nc3ccccn3)c3ccccc3)c(O)c2n1` (stereo unspecified) the figure was 18.4%; with `Oc1c(C(Nc2ccccn2)c2ccccn2)ccc2cccnc12` (stereo unspecified), 6.9%; with `CC(=NCCc1ccccc1)C1=C(O)CCC1=O`, -2.3%. Turning to `COc1ccccc1NC(=O)CSc1nnc(-c2ccco2)n1Cc1ccco1`, the inhibition is -25.5%.

As for `COc1cccc(-c2nnc3sc(-c4ccccn4)nn23)c1`, the inhibition is -6.2%.

Consider `Cn1c(=O)oc2cc(S(=O)(=O)N3CCN(c4cccc(Cl)c4)CC3)ccc21`, for which the inhibition is -5.3%. To `O=C1/C(=C/c2ccc(I)o2)SC(=S)N1Cc1ccccc1` belongs -12.6% [this sample at 5 µg/mL]; to `Cc1ccc(/C=C2\SC(=S)N(Cc3ccccc3)C2=O)o1`, -10.8%. With `O=C(c1coc(=O)c(Br)c1)N1CCCc2ccccc21` the figure was 21.7%. With `CC1(C)CC(NC(=O)c2coc(=O)c(Br)c2)CC(C)(C)N1` the figure was -9.8%. With `O=C(CSCc1ccccc1Cl)NNC(=S)Nc1ccccc1`, the inhibition was -12.3%.

Regarding `CCOc1cc(/C=C2\SC(=S)N(Nc3ccccc3)C2=O)ccc1O`, the inhibition is 16.9%. To `COc1cc(/C=C2/SC(=S)N(CC(=O)Nc3cccc(C(=O)O)c3)C2=O)cc(OC)c1OC` belongs -3.5% [this sample at 5 µg/mL]. To `O=C1/C(=C/c2ccc(F)cc2)SC(=S)N1Nc1ncc(C(F)(F)F)cc1Cl` belongs -6.5%; to `COc1cc(/C=C2\SC(=S)N(Nc3ncc(C(F)(F)F)cc3Cl)C2=O)ccc1O`, 46.2%. To `CC(=O)NCCNC(=O)[C@H](Cc1ccccc1)NC(=O)c1cccs1` belongs -9%; to `CC1CC(C)CN(CC(C)(C)NS(=O)(=O)c2ccc(Cl)cc2)C1` (stereo unspecified), -13.3%; to `CC(C)C1Cc2c(C#N)c(N)n(C)c(=S)c2CO1` (stereo unspecified), -8%.

Turning to `CCC1(C)Cc2c(C#N)c(N)sc(=S)c2CO1` (stereo unspecified), the inhibition is 44.1%. Regarding `O=C1NC(=S)N(c2ccc(F)cc2)C(=O)C1=Cc1ccc([N+](=O)[O-])s1`, the inhibition is 31.5% [this sample at 5 µg/mL]. With `O=C(O)CSc1nnc(-c2ccccc2)o1` the figure was -16.7%. To `CCSc1nnc(-c2ccncc2)o1` belongs -3%; to `COC(=O)c1cccnc1NC(=S)NNC(=O)c1ccncc1`, 1.4%. As to `CC1=NN(c2ccc(Br)cc2)C(=O)/C1=C/c1cccs1`, the inhibition was -1.8%.

Take `O=C1N=C(c2ccccc2)S/C1=C\c1cccs1`: the inhibition is 5.5%. With `CCCCC(=O)Nc1cccc(NC(=O)c2ccc(Br)cc2)c1` the figure was -0.2%. To `Cc1cc(C)c2nc(N3CCN(C)CC3)c(C#N)cc2c1` belongs 8.1%; to `Cc1cc(C)c2nc(N3CCCN(C(=O)c4cnccn4)CC3)c(C#N)cc2c1`, 11.5%. With `Cc1ccc(N2CCCn3c2nc2c3c(=O)n(CCN3CCOCC3)c(=O)n2C)cc1` the figure was -11%; with `N=c1oc2ccccc2cc1-c1nc2ccccc2c(=O)[nH]1`, 5.9%.

For `O=C(/C=C/c1ccc(OCc2ccccc2)cc1)c1ccc(Br)cc1`, the inhibition is -5.6% [this sample at 5 µg/mL].

In the case of `O=C(/C=C/c1ccc(OCc2ccccc2)cc1)c1cccc(Br)c1`, the inhibition was 14.7% [this sample at 5 µg/mL]. With `CC(C)(C)C1=C(C#N)C(c2ccc3c(c2)OCO3)C(C#N)=C(N)O1` (stereo unspecified) the figure was 5%; with `CCC1=NN2C(=N)/C(=C/c3ccc(OCc4ccccc4)cc3)C(=O)N=C2S1`, 0.6% [this sample at 5 µg/mL].
